# Source: PubChem BioAssay (NCI)
# Compounds without any hit were thinned out: in the full panel of roughly 83,000, 20% have a hit.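 Single-dose data. Exposure time 48 hours. Values below 10 considered active.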 A number with no mark means an inactive call. Calls of active or inactive are those of the source.
# Columns and labels:
# Assay in all cases: NCI-60 one-dose screen, 48 h (100 = growth as untreated, 0 = no growth, -100 = all killed)
# Settings in all cases: 10 µM unless noted
# [1] = tested on: NCI-H23 lung
# [2] = tested on: NCI-H226 lung
# [3] = tested on: NCI-H322M lung
# [4] = tested on: HOP-62 NSCLC
# [5] = tested on: NCI-H460 lung
# [6] = tested on: HOP-92 NSCLC
# [7] = tested on: NCI-H522 lung
# [8] = tested on: A549/ATCC NSCLC
# [9] = tested on: 786-0 renal
# [10] = tested on: COLO 205 colon
# [11] = tested on: DU-145 prostate
# [12] = tested on: K-562 leukemia
# [13] = tested on: MALME-3M melanoma
# [14] = tested on: MDA-MB-231 breast
# [15] = tested on: RXF 393 renal
# [16] = tested on: SF-268 CNS
# [17] = tested on: SF-295 CNS
# [18] = tested on: SF-539 CNS
# [19] = tested on: UACC-257 melanoma
# [20] = tested on: M14 melanoma
Structure (SMILES),growth [1],growth [2],growth [3],growth [4],growth [5],growth [6],growth [7],growth [8],growth [9],growth [10],growth [11],growth [12],growth [13],growth [14],growth [15],growth [16],growth [17],growth [18],growth [19],growth [20]
COc1sc(/C=N/NC(=O)c2[nH]c3ccc(Br)cc3c2-c2ccccc2)cc1Br,-14.1% (active),14.7%,31.4%,12.2%,-7.71% (active),63.7%,-35.8% (active),6.26% (active),-1.7% (active),0.155% (active),-8.01% (active),7.79% (active),48%,-13.3% (active),-0.818% (active),3.22% (active),-15% (active),-64.1% (active),52.7%,10.7%
O=S(=O)(c1nc(-c2ccc(Br)cc2)oc1-c1ccc(Cl)cc1)N1CCCC(O)C1 (stereo not given),47.3%,60.4%,78.3%,102%,34.1%,-14.5% (active),49.2%,47.6%,58.9%,81%,72.6%,33.8%,74.8%,60%,51.3%,63%,58.1%,84.5%,80.3%,69.7%
Cc1ccc(C(=O)Nc2cc(-c3ccncc3)cc(C(F)(F)F)c2)cc1C#Cc1cnc2cccnn12,35.5%,27.9%,79%,44.3%,51.8%,31.7%,33.1%,48.6%,46.3%,32.3%,68.9%,2.38% (active),-11.8% (active),23.7%,28.8%,79.4%,46.3%,32.3%,40.9%,8.59% (active)
CCCCCCCCc1cccc(CC(=O)Nc2ccc(C)cc2C(=O)O)c1,59.3% [25 µM],65.3% [25 µM],62.7% [25 µM],54.8% [25 µM],20.4% [25 µM],83.8% [25 µM],38.7% [25 µM],31.4% [25 µM],34.1% [25 µM],59.1% [25 µM],59.4% [25 µM],28.9% [25 µM],67.7% [25 µM],66.5% [25 µM],104% [25 µM],61.9% [25 µM],35.2% [25 µM],37.1% [25 µM],71.2% [25 µM],62.9% [25 µM]
O=C1CCC(N2C(=O)c3cccc(NCCCCCC(=O)N4CCN(c5ccc6nc7c(nc6c5C(F)(F)F)C(=O)c5ncccc5C7=O)CC4)c3C2=O)C(=O)N1 (stereo not given),-49% (active),-51.3% (active),-73.8% (active),-74.2% (active),-48.3% (active),-40.2% (active),-62% (active),-64.3% (active),-56.5% (active),-75.9% (active),-88.3% (active),-0.95% (active),-99.3% (active),-46.2% (active),-72.1% (active),-29.5% (active),-84.1% (active),-95.4% (active),-98.3% (active),-87.2% (active)
COc1cc(-c2ccc3ncnc(N4CCc5ccc(Cl)cc54)c3c2)cnc1Cl,19.9%,18.8%,15.9%,50.2%,12.4%,-0.319% (active),38.6%,34.7%,14.1%,32.1%,10.6%,23.1%,34.9%,30.8%,-4.17% (active),40.2%,35%,24.8%,59.2%,29.8%
O=C(O)CC1S/C(=N/N=C/c2nc3ccccc3s2)NC1=O (stereo not given),96.2%,101%,106%,108%,94.7%,136%,104%,96%,80.9%,135%,95.8%,94.1%,107%,102%,134%,85.5%,104%,98.1%,105%,90.4%
COc1cc(C2CC(c3ccc(C(F)(F)F)cc3)=Nc3c(N)nc(N)nc3N2)ccc1Oc1nc(Nc2ccc(F)cc2)nc(N(C)C)n1 (stereo not given),82.2%,58.6%,90.8%,81.2%,13%,33.3%,30%,45.9%,39.1%,39%,59.9%,7.52% (active),65.3%,29.5%,3.99% (active),53.3%,36.6%,51.4%,50.3%,28.2%
